According to PubChem BioAssay (Tox21):
Records with an inconclusive call do not appear. Activity calls are given as the source filed them. Unless noted, calls follow the shape of the dose curve; as a rule, active = well fitted curve in the direction sought with a large enough effect in the repeat runs; inconclusive = weak or mixed curves; inactive = no such curve, though single readings can be large; an effect the other way counts as inactive or inconclusive.

Columns and labels:
[1] = target: Thyrotropin receptor (Homo sapiens) (UniProt P16473); assay: qHTS assay to identify small molecule agonists of the thyroid stimulating hormone receptor (TSHR) signaling pathway (AID 1224843; calls by dose curve; also: nearly all actives have a fitted effect of over 45% in size; also: potency is read from the fitted curve at half-maximal effect)
Method in brief: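 Cell line HEK293 with TSHR; density 800/well. Exposure 30 min RT. Readout HTRF cAMP (cAMP-d2/anti-cAMP-cryptate), 1 h RT before reading.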

[2] = qHTS assay to identify small molecule agonists of the hypoxia (HIF-1) signaling pathway - cell viability counter screen (AID 1224844; calls by dose curve; also: nearly all actives have a fitted effect of over 50% in size; also: potency is read from the fitted curve at half-maximal effect)
Method in brief: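 ME-180 HRE-bla cells, 2,000/well, 0.5% dialyzed FBS; 5 hr settle, 17 hr compound at 37C/5% CO2; CCF4-AM reporter read first, then CellTiter-Glo luminescence after 30 min RT.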

[3] = qHTS assay to identify small molecule agonists of H2AX (AID 1224845; active = well fitted activation curve with a large enough effect in the signal ratio in the repeat runs, not every such curve was filed as active; the % refers to the signal ratio)
Method in brief: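 Wild-type CHO-K1 cells plated overnight, then exposed 3 hr at 37C to compounds at 15 concentrations (0.76% DMSO). Lysed, then HTRF anti-pH2AX(S139)-cryptate/anti-H2AX-d2 detection after 24 hr at room temperature; emissions 665 and 620 nm.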

[4] = qHTS assay to identify small molecule agonists of H2AX - cell viability counter screen (AID 1224847; calls by dose curve; also: top concentration of the series differs between compounds; nearly all actives have a fitted effect of over 30% in size)
Method in brief: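 Read-out: CellTiter-Glo luminescence, 30 min RT. Cells: wild-type CHO-K1, 1000/well, 10% FBS, plated overnight at 37C. Treatment: 15 concentrations, 3 hr, 37C, 0.76% DMSO.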

[5] = qHTS RealTime-Glo MT Cell Viability Assay in HepG2 cells - 24 hour (AID 1224867); also: nearly all actives have a fitted effect of over 50% in size
Method in brief: (§1)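 Cell number in HepG2 cultures estimated from NanoLuc luminescence generated by metabolic reduction of a prosubstrate by living cells. The homogeneous, nonlytic format allowed repeated reads at 0, 8, 16, 24, 32 and 40 h of compound exposure.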

[6] = qHTS RealTime-Glo MT Cell Viability Assay in HEK293 cells - 32 hour (AID 1224868); also: nearly all actives have a fitted effect of over 50% in size; also: potency is read from the fitted curve at half-maximal effect
Method in brief: (§2)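 Homogeneous bioluminescent viability format in HEK293 cells (600 cells/well). Following 5 h at 37 C/5% CO2, 23 nL compound was pintooled; the signal was measured repeatedly during 40 h incubation.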

[7] = qHTS RealTime-Glo MT Cell Viability Assay in HepG2 cells - 40 hour (AID 1224870); also: nearly all actives have a fitted effect of over 50% in size; also: potency is read from the fitted curve at half-maximal effect
Method in brief: (§3)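 HepG2 cells mixed with RealTime-Glo MT reagents (NanoLuc plus cell-permeant prosubstrate) were seeded at 600 cells/well, incubated 5 h at 37 C/5% CO2, then pinned with compounds in DMSO; nonlytic luminescence tracked viability during 40 h treatment.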

[8] = A CellTox Green Cytotoxicity Assay to monitor cytotoxicity in HEK293 cells - 40 hour (AID 1224871); also: nearly all actives have a fitted effect of over 45% in size
Method in brief: (§4)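 Nonlytic real-time cytotoxicity: HEK293 + CellTox Green reagent plated, 5 h preincubation, pintool compound addition (23 nL in DMSO), 37 C for 40 h, fluorescence measured at successive time points.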

[9] = qHTS RealTime-Glo MT Cell Viability Assay in HEK293 cells - 16 hour (AID 1224872); also: nearly all actives have a fitted effect of over 50% in size; also: potency is read from the fitted curve at half-maximal effect
Method in brief: as §2

[10] = qHTS RealTime-Glo MT Cell Viability Assay in HepG2 cells - 8 hour (AID 1224873); also: nearly all actives have a fitted effect of over 55% in size
Method in brief: as §3

[11] = qHTS RealTime-Glo MT Cell Viability Assay in HEK293 cells - 40 hour (AID 1224874); conditions: RealTime-Glo luminescence; max response: hits give low values; also: nearly all actives have a fitted effect of over 50% in size; also: potency is read from the fitted curve at half-maximal effect
Method in brief: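 Cells were seeded together with NanoLuc luciferase and a prosubstrate that viable cells reduce to a luciferase substrate. After a 5 h incubation at 37 C/5% CO2, compounds were added and luminescence was measured repeatedly during 40 h of treatment.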

[12] = A CellTox Green Cytotoxicity Assay to monitor cytotoxicity in HEK293 cells - 24 hour (AID 1224875); also: nearly all actives have a fitted effect of over 45% in size
Method in brief: as §4

[13] = A CellTox Green Cytotoxicity Assay to monitor cytotoxicity in HepG2 cells - 16 hour (AID 1224876); also: nearly all actives have a fitted effect of over 45% in size
Method in brief: (§5)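 Read-out is fluorescence of a cyanine dye excluded from live cells that stains DNA of dead HepG2 cells, with signal proportional to cytotoxicity. Plates were read at 0, 8, 16, 24, 32 and 40 h after compound addition.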

[14] = qHTS RealTime-Glo MT Cell Viability Assay in HepG2 cells - 32 hour (AID 1224877); also: nearly all actives have a fitted effect of over 55% in size; also: potency is read from the fitted curve at half-maximal effect
Method in brief: as §1

[15] = A CellTox Green Cytotoxicity Assay to monitor cytotoxicity in HepG2 cells - 24 hour (AID 1224878); also: nearly all actives have a fitted effect of over 45% in size; also: potency is read from the fitted curve at half-maximal effect
Method in brief: as §5

[16] = A CellTox Green Cytotoxicity Assay to monitor cytotoxicity in HepG2 cells - 40 hour (AID 1224879); also: nearly all actives have a fitted effect of over 40% in size; also: potency is read from the fitted curve at half-maximal effect
Method in brief: as §5

[17] = A CellTox Green Cytotoxicity Assay to monitor cytotoxicity in HEK293 cells - 0 hour (AID 1224869); also: nearly all actives have a fitted effect of over 50% in size
Method in brief: as §4

[18] = qHTS assay to identify small molecule antagonists of the estrogen related receptor (ERR) signaling pathway from Tox21 library (AID 1224848); also: nearly all actives have a fitted effect of over 50% in size
Method in brief: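 Screening used an ERR reporter line supplied by NTP, exposed for 18 h at 37 C to library compounds delivered in DMSO. Signal was luciferase luminescence developed with ONE-Glo at room temperature for 30 min.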

[19] = qHTS assay to identify small molecule agonists of the estrogen related receptor (ERR) signaling pathway from Tox21 library (AID 1224849; calls by dose curve; also: nearly all actives have a fitted effect of over 15% in size); conditions: ERR reporter cell line, ONE-Glo luciferase, 18 h; at 92.4 µM (top of the series) unless noted
Method in brief: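 ERR cells, 6 h pre-incubation 37 C/5% CO2; cpd in DMSO pinned; 18 h 37 C; ONE-Glo added, 30 min RT; luminescence read. Agonist mode, qHTS.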

[20] = qHTS assay to identify small molecule agonists of the hypoxia (HIF-1) signaling pathway (AID 1224846; active = well fitted activation curve with a large enough effect in the signal ratio in the repeat runs, not every such curve was filed as active; the % refers to the signal ratio)
Method in brief: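 Cell line: CellSensor HRE-bla ME-180; 2,000 cells/well; 0.5% dialyzed FBS; 5 h preincubation; DMSO compound pin transfer; 17 h, 37C, 5% CO2; CCF4-AM added; bla FRET signal scored for activation.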
% is scaled to controls: 0 for no effect and ±100 for the full control effect.

Thyrotropin receptor (Homo sapiens), sequence (P16473 whole entry, looked up): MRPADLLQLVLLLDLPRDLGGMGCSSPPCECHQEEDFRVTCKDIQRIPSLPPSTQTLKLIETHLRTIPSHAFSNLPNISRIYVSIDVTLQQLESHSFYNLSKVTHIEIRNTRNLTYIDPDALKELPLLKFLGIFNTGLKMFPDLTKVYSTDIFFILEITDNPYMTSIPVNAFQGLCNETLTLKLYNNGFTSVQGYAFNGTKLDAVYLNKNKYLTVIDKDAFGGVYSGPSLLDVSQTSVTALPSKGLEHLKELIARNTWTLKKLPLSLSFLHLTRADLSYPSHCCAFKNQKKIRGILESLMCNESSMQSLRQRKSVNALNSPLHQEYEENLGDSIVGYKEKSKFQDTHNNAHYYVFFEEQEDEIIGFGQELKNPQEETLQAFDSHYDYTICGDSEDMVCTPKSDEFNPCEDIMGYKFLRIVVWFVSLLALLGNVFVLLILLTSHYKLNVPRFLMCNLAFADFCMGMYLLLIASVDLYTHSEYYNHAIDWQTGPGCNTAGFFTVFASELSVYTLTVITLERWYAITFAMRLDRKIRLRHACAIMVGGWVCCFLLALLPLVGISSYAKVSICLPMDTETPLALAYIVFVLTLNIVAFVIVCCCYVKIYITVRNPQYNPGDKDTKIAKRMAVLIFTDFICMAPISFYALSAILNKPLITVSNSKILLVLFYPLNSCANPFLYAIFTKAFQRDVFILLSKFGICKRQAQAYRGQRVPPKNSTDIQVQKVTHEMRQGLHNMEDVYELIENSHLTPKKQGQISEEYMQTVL

Cc1ccc(Cl)c(Nc2ccccc2C(=O)O)c1Cl
inactive: Potency [1] | Potency [2] | Potency [3] | Potency [4] | Potency [5] | Potency [6] | Potency [7] | Potency [8] | Potency [9] | Potency [10] | max response [11] -3% | Potency [12] | Potency [13] | Potency [14] | Potency [15] | Potency [16]

O=C(O)CCC(=O)C(=O)O
inactive: Potency [1] | Potency [2] | Potency [3] | Potency [4] | Potency [5] | Potency [6] | Potency [17] | Potency [7] | Potency [8] | Potency [9] | Potency [10] | max response [11] 0.138% | Potency [12] | Potency [13] | Potency [14] | Potency [15] | Potency [16]

CCOC(=O)/C=C/C(=O)OCC
inactive: Potency [1] | Potency [2] | Potency [3] | Potency [4] | Potency [18] | activity change, positive = activation [19] 6.14% | Potency [5] | Potency [6] | Potency [17] | Potency [7] | Potency [8] | Potency [9] | Potency [10] | Potency [12] | Potency [13] | Potency [14] | Potency [15] | Potency [16]

CCOc1ccccc1O[C@H](c1ccccc1)[C@H]1CNCCO1
inactive: Potency [1] | Potency [2] | Potency [3] | outcome [20] | Potency [4] | Potency [6] | Potency [7] | Potency [8] | Potency [9] | Potency [10] | max response [11] 1.67% | Potency [12] | Potency [14] | Potency [15]

NCCNCCO
inactive: Potency [1] | Potency [2] | Potency [3] | Potency [4] | Potency [18] | activity change, positive = activation [19] 0.838% | Potency [5] | Potency [6] | Potency [17] | Potency [7] | Potency [8] | Potency [9] | Potency [10] | max response [11] 20.2% | Potency [12] | Potency [14] | Potency [15] | Potency [16]

CCC(C)COC(=O)CC(C)C (centres undefined)
active: Potency [2] 19.5 µM | Potency [15] 54.9 µM | Potency [16] 49 µM
inactive: Potency [1] | Potency [3] | Potency [4] | Potency [5] | Potency [6] | Potency [17] | Potency [7] | Potency [8] | Potency [9] | Potency [10] | Potency [12]

CC(C)=CC(=O)C=C(C)C
inactive: Potency [1] | Potency [2] | outcome [20] | Potency [4] | Potency [18] | activity change, positive = activation [19] 0.257% | Potency [5] | Potency [6] | Potency [17] | Potency [7] | Potency [8] | Potency [9] | Potency [10] | max response [11] 9.12% | Potency [12] | Potency [13] | Potency [14] | Potency [15] | Potency [16]

C[C@@]12CCC[C@H]1[C@@H]1CC[C@H]3C[C@@H](O)CC[C@]3(C)[C@H]1CC2
inactive: Potency [1] | Potency [2] | outcome [20] | Potency [4] | Potency [18] | activity change, positive = activation [19] -6.1% [at 42.5 µM] | Potency [5] | Potency [6] | Potency [17] | Potency [7] | Potency [9] | Potency [10] | max response [11] 5.8% | Potency [12] | Potency [13] | Potency [15] | Potency [16]

N#[N+]c1ccc2c(S(=O)(=O)[O-])cccc2c1O
inactive: Potency [1] | Potency [2] | outcome [20] | Potency [4] | Potency [18] | activity change, positive = activation [19] -0.985% | Potency [6] | Potency [17] | Potency [7] | Potency [8] | Potency [9] | Potency [10] | max response [11] -19.6% | Potency [12] | Potency [13] | Potency [15] | Potency [16]

O=C1c2ccccc2C(=O)C1c1nc2ccccc2c(Br)c1O
inactive: Potency [1] | Potency [2] | Potency [3] | Potency [4] | Potency [5] | Potency [6] | Potency [17] | Potency [7] | Potency [8] | Potency [9] | Potency [10] | max response [11] 21.2% | Potency [12] | Potency [14]
active: Potency [16] 4.9 µM

CC(C)=CCC/C(C)=C/CC/C(C)=C/CCC(=O)OC/C=C(\C)CCC=C(C)C
inactive: Potency [1] | Potency [2] | Potency [3] | outcome [20] | Potency [18] | activity change, positive = activation [19] -0.27% [at 42.5 µM] | Potency [5] | Potency [6] | Potency [17] | Potency [7] | Potency [9] | Potency [10] | max response [11] 2.19% | Potency [12] | Potency [13] | Potency [14] | Potency [15] | Potency [16]

CCOC(=O)OC(C)OC(=O)[C@@H]1N2C(=O)[C@@H](NC(=O)[C@H](N)c3ccccc3)[C@H]2SC1(C)C (some centres undefined)
inactive: Potency [1] | Potency [2] | Potency [3] | Potency [4] | Potency [5] | Potency [6] | Potency [17] | Potency [7] | Potency [8] | Potency [9] | Potency [10] | max response [11] -0.757% | Potency [12] | Potency [15] | Potency [16]

CCCCCCNC(=O)n1cc(F)c(=O)[nH]c1=O
inactive: Potency [1] | Potency [2] | outcome [20] | Potency [4] | Potency [18] | activity change, positive = activation [19] -8.15% [at 42.5 µM] | Potency [6] | Potency [17] | Potency [7] | Potency [8] | Potency [9] | Potency [10] | max response [11] -6.08% | Potency [12] | Potency [13] | Potency [14] | Potency [15] | Potency [16]

CCCCCCCCCI
inactive: Potency [2] | outcome [20] | Potency [4] | Potency [18] | activity change, positive = activation [19] 3.18% | Potency [6] | Potency [17] | Potency [8] | Potency [9] | Potency [10] | max response [11] -1.11% | Potency [12] | Potency [13] | Potency [15] | Potency [16]
active: Potency [1] 24.8 µM | Potency [7] 25 µM | Potency [14] 35.3 µM

COc1ccccc1N1CCN(CCCCNC(=O)c2ccc(-c3ccc(C(C)=O)cc3)cc2)CC1
active: Potency [6] 1.51 µM | Potency [9] 1.9 µM | Potency [11] 1.9 µM | Potency [16] 26.8 µM
inactive: Potency [1] | Potency [2] | Potency [3] | Potency [4] | Potency [5] | Potency [17] | Potency [7] | Potency [10] | Potency [12] | Potency [13] | Potency [14]
